Measurements from PubChem BioAssay.
Calls of active or inactive are those of the source.

How the values were obtained:
Albumin (Bos taurus) = Albumin (Bos taurus) (UniProt P02769); test: bovine serum albumin binders on microarray, profiling panel, artefact control for SMM control protein annotation, biochemical, small-molecule microarray, Alexa647 label, 635/667 nm fluorescence (AID 1118); settings: BSA-A647 binding, fluorescence 635 nm, higher = more signal;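 further: score merges 667 nm emission intensity and signal-to-noise per printed compound spot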
[1] = small-molecule microarray binders of probe aXIP, primary screen, biochemical, NeuroSMM set, 635/667 nm fluorescence (AID 1119); settings: higher = more signal, called active from +8 up or from −8 down;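 further: probe is the protein aXip251-270 applied at 1 µg/mL to compound-printed slides; binding of probe to printed compounds measured as 667 nm fluorescence plus signal to noise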
[2] = small-molecule binders of probe aNOTCH3, primary screen, biochemical, small-molecule microarray, 635/667 nm fluorescence (AID 1120); settings: higher = more signal;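 further: probe is a biotin-tagged antibody raised against NOTCH3 rather than NOTCH3 protein; score merges spot fluorescence near 667 nm with spot signal to noise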
[3] = small-molecule binders of probe aNOTCH2, primary screen, biochemical, small-molecule microarray, 635/667 nm fluorescence (AID 1121); settings: higher = more signal;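 further: score merges feature fluorescence read at 667 nm with its signal to noise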
[4] = molecular target: Carbonic anhydrase 2 (Homo sapiens) (UniProt P00918); test: CAII small-molecule binders, profiling panel, biochemical, small-molecule microarray, Alexa647-labelled CAII (AID 1122); settings: CAII-A647 binding fluorescence, higher = more signal
[5] = COS7 lysate on small-molecule microarray, probe aHis, 635 nm (AID 1123); settings: COS7 cell lysate, fluorescence, higher = more signal;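 further: z-score combines 667nm fluorescence intensity with signal-to-noise per printed compound spot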
[6] = compound binding in COS7 lysate, probe aLAP1, primary screen, cell lysate, small-molecule microarray (AID 1124); settings: probe aLAP1, fluorescence, higher = more signal;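 further: lysate comes from COS7 cells expressing LAP1 and is applied at 0.3 µg/mL; score merges spot fluorescence near 667 nm with signal-to-noise over triplicate slides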
Sam68 (KHDRBS1) = test: Sam68 small-molecule binders, primary screen, biochemical, small-molecule microarray, 635 nm fluorescence (AID 1125); settings: small-molecule microarray binding, higher = more signal;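 further: score merges 667 nm channel intensity with signal to noise over triplicate slides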
[7] = system: Chordin-like protein 2 (CHRDL2); test: CHRDL2 small-molecule binders, primary screen, biochemical, small-molecule microarray, 635 nm fluorescence (AID 1126); settings: small-molecule microarray binding, fluorescence 635 nm; higher = more signal;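 further: printed compound slides probed with Chrdl2 protein at 4 µg/mL for 1 h at 4 C; score merges 667 nm emission intensity with signal to noise over three replicate slides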
[8] = molecular target: Concanavalin-A (Canavalia ensiformis) (UniProt P02866); test: ConA small-molecule binders, primary screen, artefact control for SMM control protein annotation, biochemical, small-molecule microarray, Alexa647 label, 635 nm (AID 1127); settings: ConA-A647 binding fluorescence, higher = more signal;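 further: z combines 667 nm emission intensity with signal-to-noise across three replicate slides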
[9] = anti-His antibody binders, primary screen, artefact control for SMM control protein annotation, biochemical, small-molecule microarray, 635 nm fluorescence (AID 1128); settings: anti-His Alexa647 antibody binding, higher = more signal;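 further: score merges feature fluorescence with signal-to-noise for each printed compound spot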
[10] = system: Human papillomavirus type 1a E7 protein (residues 1-88); test: HPV1a E7 small-molecule binders, primary screen, biochemical, small-molecule microarray, residues 1-88, 635 nm (AID 1129); settings: small-molecule microarray binding, fluorescence 635 nm; higher = more signal
[11] = molecular target: Focal adhesion kinase 1 (Homo sapiens) (UniProt Q05397); test: small-molecule microarray binders of FAK, primary screen, biochemical, 635/667 nm fluorescence, BSA, DTT (AID 1130); settings: PTK2 binding, 635 nm fluorescence, higher = more signal;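 further: composite of spot emission at 667 nm and signal to noise over triplicate slides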
[12] = system: Fibrinogen (Alexa647-labelled); test: fibrinogen binders on compound microarrays, profiling panel, artefact control for SMM control-protein annotation, biochemical, small-molecule microarray, 635/667 nm fluorescence (AID 1131); settings: fibrinogen-A647 binding fluorescence, higher = more signal;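 further: z-score merges 667 nm fluorescence with per-spot signal-to-noise over triplicate slides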
[13] = molecular target: Follistatin (Homo sapiens) (UniProt P19883); test: follistatin binders on small-molecule microarrays, primary screen, biochemical, small-molecule microarray, 635/667 nm fluorescence (AID 1132); settings: FST binding, 635 nm fluorescence, higher = more signal
[14] = molecular target: Fibroblast growth factor 2 (Homo sapiens) (UniProt P09038); test: FGF2 binders on small-molecule microarrays, primary screen, biochemical, small-molecule microarray, 635/667 nm fluorescence (AID 1133); settings: small-molecule microarray binding, FGF2, fluorescence 635/667; higher = more signal
[15] = mitochondrial membrane potential change in A549 cells, profiling panel, cell-based, JC-1 fluorescence, basal, 24 h, 100 nL (AID 1138); settings: higher = more signal;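 further: A549 lung adenocarcinoma cells under basal conditions with no added stimulus; test concentration not given here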
Lefty1 = Lefty1 binders on small-molecule microarrays, primary screen, biochemical, small-molecule microarray, 635/667 nm fluorescence (AID 1139); settings: small-molecule microarray binding, fluorescence 635/667; higher = more signal
[16] = system: wheat germ agglutinin (Triticum aestivum), Alexa647-labelled; test: wheat germ agglutinin binders on compound microarrays, profiling panel, artefact control for SMM control-protein annotation, biochemical, small-molecule microarray, 635/667 nm fluorescence (AID 1140); settings: WGA-A647 binding, 635 nm fluorescence, higher = more signal;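 further: score merges 667 nm feature emission with signal to noise over triplicate slides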
[17] = molecular target: Luciferin 4-monooxygenase (Photinus pyralis) (UniProt P08659); test: firefly luciferase enzyme inhibitors, primary screen, biochemical, luminescence, purified enzyme, 2006 set (AID 1141); settings: SteadyGlo luminescence, 30 min, higher = more signal, called active from +8 up or from −8 down;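 further: cell-free assay with purified firefly luciferase at 100 ng per well in PBS; test concentration not given here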
Sequence of Luciferin 4-monooxygenase (Photinus pyralis) (P08659 whole entry, looked up): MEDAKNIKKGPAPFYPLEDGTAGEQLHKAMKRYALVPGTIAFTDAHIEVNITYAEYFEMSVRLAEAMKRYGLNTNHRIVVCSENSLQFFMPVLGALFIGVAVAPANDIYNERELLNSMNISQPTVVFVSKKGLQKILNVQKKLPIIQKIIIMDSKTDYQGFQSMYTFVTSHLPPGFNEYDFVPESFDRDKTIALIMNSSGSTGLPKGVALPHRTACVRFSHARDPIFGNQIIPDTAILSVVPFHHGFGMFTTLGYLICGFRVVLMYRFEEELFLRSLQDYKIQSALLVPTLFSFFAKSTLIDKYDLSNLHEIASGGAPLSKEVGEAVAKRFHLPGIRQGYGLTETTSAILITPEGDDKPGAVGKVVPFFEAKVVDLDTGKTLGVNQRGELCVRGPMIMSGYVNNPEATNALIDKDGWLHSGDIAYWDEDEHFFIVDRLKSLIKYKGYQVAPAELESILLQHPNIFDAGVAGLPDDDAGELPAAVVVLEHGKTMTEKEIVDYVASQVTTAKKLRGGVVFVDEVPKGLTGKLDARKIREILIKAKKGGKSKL

Sequence of Follistatin (Homo sapiens) (P19883 whole entry, looked up): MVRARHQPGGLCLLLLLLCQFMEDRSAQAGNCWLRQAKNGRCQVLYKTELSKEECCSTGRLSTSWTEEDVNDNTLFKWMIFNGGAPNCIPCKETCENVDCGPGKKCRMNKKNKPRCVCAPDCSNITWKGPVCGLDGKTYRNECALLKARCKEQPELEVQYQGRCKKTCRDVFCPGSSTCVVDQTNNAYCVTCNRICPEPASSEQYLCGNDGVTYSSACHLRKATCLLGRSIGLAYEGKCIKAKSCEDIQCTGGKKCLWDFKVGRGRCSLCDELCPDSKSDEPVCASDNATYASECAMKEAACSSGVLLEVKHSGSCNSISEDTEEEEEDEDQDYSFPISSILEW
Sequence of Albumin (Bos taurus) (P02769 whole entry, looked up): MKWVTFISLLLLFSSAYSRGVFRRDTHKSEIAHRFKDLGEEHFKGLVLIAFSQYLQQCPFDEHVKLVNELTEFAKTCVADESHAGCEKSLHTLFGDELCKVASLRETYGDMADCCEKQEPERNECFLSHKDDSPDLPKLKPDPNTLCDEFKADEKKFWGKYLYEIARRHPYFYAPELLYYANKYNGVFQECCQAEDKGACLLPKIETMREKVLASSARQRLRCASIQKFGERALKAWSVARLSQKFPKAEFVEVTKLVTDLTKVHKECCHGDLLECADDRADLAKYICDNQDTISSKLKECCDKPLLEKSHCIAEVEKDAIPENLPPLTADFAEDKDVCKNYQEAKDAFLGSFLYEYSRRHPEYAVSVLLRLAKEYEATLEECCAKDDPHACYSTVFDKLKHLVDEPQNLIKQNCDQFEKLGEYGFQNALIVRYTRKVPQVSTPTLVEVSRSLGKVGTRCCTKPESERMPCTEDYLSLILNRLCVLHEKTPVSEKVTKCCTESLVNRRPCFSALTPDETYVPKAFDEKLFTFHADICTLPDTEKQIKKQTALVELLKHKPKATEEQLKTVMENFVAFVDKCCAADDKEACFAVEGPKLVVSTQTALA
Sequence of Focal adhesion kinase 1 (Homo sapiens) (Q05397 whole entry, looked up): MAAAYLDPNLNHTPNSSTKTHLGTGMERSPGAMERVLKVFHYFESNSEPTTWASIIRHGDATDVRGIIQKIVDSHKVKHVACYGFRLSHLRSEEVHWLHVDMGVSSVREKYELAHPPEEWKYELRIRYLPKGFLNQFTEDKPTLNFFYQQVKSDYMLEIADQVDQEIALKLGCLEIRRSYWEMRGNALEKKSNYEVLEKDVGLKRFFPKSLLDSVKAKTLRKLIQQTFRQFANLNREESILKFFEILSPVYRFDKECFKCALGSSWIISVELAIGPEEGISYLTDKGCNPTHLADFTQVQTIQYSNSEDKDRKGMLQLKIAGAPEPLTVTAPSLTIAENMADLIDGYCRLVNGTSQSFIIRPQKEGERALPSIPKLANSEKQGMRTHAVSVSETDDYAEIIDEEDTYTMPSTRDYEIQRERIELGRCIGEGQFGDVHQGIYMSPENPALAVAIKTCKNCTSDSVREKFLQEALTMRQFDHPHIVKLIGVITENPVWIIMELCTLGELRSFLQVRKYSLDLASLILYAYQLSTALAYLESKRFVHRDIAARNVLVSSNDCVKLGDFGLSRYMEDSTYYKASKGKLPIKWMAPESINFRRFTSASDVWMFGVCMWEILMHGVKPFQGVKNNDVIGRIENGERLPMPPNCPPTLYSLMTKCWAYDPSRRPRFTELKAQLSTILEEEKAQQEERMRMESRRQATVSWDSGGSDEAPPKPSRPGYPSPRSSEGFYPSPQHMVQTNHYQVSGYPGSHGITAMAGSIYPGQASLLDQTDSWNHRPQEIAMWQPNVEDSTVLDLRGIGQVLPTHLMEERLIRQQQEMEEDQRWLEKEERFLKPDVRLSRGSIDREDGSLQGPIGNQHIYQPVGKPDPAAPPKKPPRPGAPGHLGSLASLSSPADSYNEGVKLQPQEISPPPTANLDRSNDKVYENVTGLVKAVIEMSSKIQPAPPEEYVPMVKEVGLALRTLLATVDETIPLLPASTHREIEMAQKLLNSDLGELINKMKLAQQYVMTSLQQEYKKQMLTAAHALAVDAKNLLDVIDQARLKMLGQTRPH
Sequence of Fibroblast growth factor 2 (Homo sapiens) (P09038 whole entry, looked up): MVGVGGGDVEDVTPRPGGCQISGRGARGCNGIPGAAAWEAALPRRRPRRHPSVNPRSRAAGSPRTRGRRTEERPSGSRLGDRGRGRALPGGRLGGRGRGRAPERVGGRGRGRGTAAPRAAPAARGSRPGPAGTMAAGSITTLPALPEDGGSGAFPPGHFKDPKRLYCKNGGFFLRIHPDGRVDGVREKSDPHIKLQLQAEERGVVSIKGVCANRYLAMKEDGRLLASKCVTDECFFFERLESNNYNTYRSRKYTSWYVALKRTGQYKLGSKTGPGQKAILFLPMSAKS
Sequence of Concanavalin-A (Canavalia ensiformis) (P02866 whole entry, looked up): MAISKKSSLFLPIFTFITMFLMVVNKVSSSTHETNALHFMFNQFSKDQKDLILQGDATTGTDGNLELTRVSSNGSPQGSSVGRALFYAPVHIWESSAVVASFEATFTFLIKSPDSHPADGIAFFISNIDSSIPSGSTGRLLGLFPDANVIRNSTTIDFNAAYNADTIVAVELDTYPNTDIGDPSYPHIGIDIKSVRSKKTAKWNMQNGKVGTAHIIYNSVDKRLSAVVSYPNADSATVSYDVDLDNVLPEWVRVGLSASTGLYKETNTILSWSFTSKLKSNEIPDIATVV

Row | Structure (SMILES) | composite z-score (Albumin (Bos taurus)) | composite Z-score [1] | composite z-score [2] | composite z-score [3] | composite z-score [4] | composite z-score [5] | composite z-score [6] | composite z-score (Sam68 (KHDRBS1)) | composite z-score [7] | composite z-score [8] | composite z-score [9] | composite z-score [10] | composite z-score [11] | composite z-score [12] | composite z-score [13] | composite z-score [14] | z-score [15] | composite z-score (Lefty1) | composite z-score [16] | z-score [17]
1 | C=CC[C@H](O)c1ccc(O)c2ccccc12 | -0.491 | 0.579 (inactive) | 0.037 | -0.0904 | 0.421 | 1.63 | 0.0233 | 1.06 | 1.4 | 0.79 | 1.02 | 0.604 | 0.126 | 0.24 | 1.4 | 1.49 | -0.0561 | 1.26 | 0.742 | -2.47 (inactive)
2 | N#Cc1ccc(NN2C(C(O)c3ccc(B(O)O)cc3)C=CC3CN(c4ccccc4)C(=O)C32)cc1 (stereo not given) | 0.813 | -0.254 (inactive) | -0.128 | -0.188 | 0.852 | 0.417 | -0.247 | 0.141 | -0.412 | 0.133 | 0.48 | -0.633 | -0.508 | 0.529 | -0.0923 | -0.436 | -0.408 | -0.118 | 0.485 | -1.24 (inactive)
3 | O=C1C2C=CC(C(O)C(c3ccccc3)c3ccccc3)N(Nc3ccccc3F)C2C(=O)N1c1ccccc1 (stereo not given) | 1 | -0.173 (inactive) | 0.24 | -0.0386 | 0.612 | 2.99 | 1.02 | 1.31 | -0.0392 | 0.5 | 1.65 | 1.24 | 0.22 | 0.97 | 1.2 | 0.158 | -1.18 | 0.667 | 1.1 | 0.294 (inactive)
4 | O=C1NC(=O)C2C1C=CC(C(O)C(O)CO)N2Nc1ccccn1 (stereo not given) | 0.319 | 0.035 (inactive) | 0.0026 | -0.207 | 0.315 | 0.344 | 0.635 | 0.523 | 0.105 | 0.932 | 0.37 | 0.434 | -0.201 | 0.485 | 0.176 | -0.0885 | 0.767 | 0.0364 | 0.333 | -1.41 (inactive)
5 | [N-]=[N+]=NCc1ccccc1[C@H]1OC(c2ccc(OCCCO)cc2)=N[C@@]1(Cc1ccccc1N=[N+]=[N-])C(=O)N1CCOCC1 | 0.939 | 0.594 (inactive) | 0.0159 | -0.0895 | 0.676 | 2.57 | -0.14 | 1.3 | -0.596 | 1.14 | 0.574 | 1.21 | 0.993 | 1.04 | 0.526 | -0.335 | 0.704 | 0.0349 | 1.07 | -2.44 (inactive)
6 | COc1ccc(C(O)C2C=CC3C(=O)N(c4ccccc4)C(=O)C3N2Nc2ccccc2F)c2ccccc12 (stereo not given) | 0.968 | 0.882 (inactive) | 0.785 | 0.579 | 0.762 | 2.23 | 1.34 | 1.3 | -0.316 | 1.21 | 1.95 | 1.23 | 1.03 | 0.995 | 1.33 | 0.716 | -0.646 | -0.111 | 1.29 | -1.77 (inactive)
7 | COCCOC(=O)N1C(=O)[C@@]2(c3cc(C#CCCO)ccc31)[C@H](C(=O)N1CCN(c3ncccn3)CC1)[C@H]1C(=O)O[C@H](c3ccccc3)[C@H](c3ccccc3)N1[C@@H]2c1ccc(OCCO)cc1 | 0.788 | -0.265 (inactive) | 0.199 | -0.0817 | 0.621 | 2.13 | 0.419 | 1.29 | 0.372 | 1.12 | 1.12 | 1.23 | -0.293 | 0.972 | 1.21 | 1.29 | -1.28 | 0.92 | 1.02 | -0.21 (inactive)
8 | COC(=O)[C@@]1(Cc2ccc(F)cc2)[C@H]2c3cc(C(=O)N(C)C)n(Cc4ccsc4Br)c3C[C@H]2CN1C(=O)c1ccccc1 | 0.745 | -0.857 (inactive) | 1.88 | 1.08 | 0.938 | 2.95 | 1.65 | 0.0161 | -0.0576 | 1.13 | 0.77 | 1.12 | 1.96 | 1.04 | -0.161 | 0.021 | -0.51 | -0.675 | 1.04 | 1.18 (inactive)
9 | [N-]=[N+]=NCc1ccccc1[C@H]1OC(c2ccc(OCCCO)cc2)=N[C@@]1(Cc1ccccc1N=[N+]=[N-])C(N)=O | 0.884 | 0.385 (inactive) | 0.339 | -0.229 | 0.743 | 2.72 | -0.182 | 1.27 | -0.0265 | 1.08 | 1.03 | 1.14 | 0.579 | 1.01 | 1.21 | 0.27 | 0.145 | 0.174 | 1.21 | -3.23 (inactive)
10 | CN1C(=O)C2C=CC(C(O)c3ccc([N+](=O)[O-])cc3)N(Nc3ccccc3)C2C1=O (stereo not given) | 1.06 | -1.05 (inactive) | 0.315 | -0.0305 | 0.652 | 1.94 | 0.701 | 1.31 | 0.196 | 1.15 | 0.358 | 1.23 | 0.36 | 0.999 | 1.26 | 0.531 | -0.387 | 0.0022 | 1.04 | -0.53 (inactive)
11 | COC(=O)[C@H]1N=C(c2ccc(OCCCO)cc2)O[C@H]1c1ccccc1N=[N+]=[N-] | 0.177 | 0.408 (inactive) | 0.156 | 0.273 | 0.574 | 2.51 | 0.285 | 0.342 | 0.158 | 0.656 | 0.608 | 1.16 | 2.19 | 0.936 | 0.562 | -0.0231 | -0.512 | -0.401 | 0.733 | -19.2 (active)
